Sampled rows, rich in hits. Any-hit rate of the full collection: about 11%.
Luciferase inh – Firefly luciferase inhibition profiling of diverse chemical library using quantitative high-throughput screening; Luciferin 4-monooxygenase (Photinus pyralis), P08659; purified P. pyralis luciferase, luminescence, biochemical; Potency, µM (titrated, usually from 115 µM), actives largely listed as inhibitors; hit rate 2.5% among 76,000; note: nearly all actives have a fitted effect of over 65% in size
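Luminescence read by CCD imaging after purified firefly luciferase (10nM final) was added to substrate buffer holding 10uM D-luciferin and 10uM ATP, pH 7.5, pre-dosed with compound.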
hNpr1 antagonist – Natriuretic polypeptide receptor (hNpr1) antagonism - Primary qHTS; HEK293 hNpr1 GloSensor cGMP, ANP-stimulated luminescence; Potency, µM (titrated, usually from 46.3 µM), without a hit: at the highest dose activity change, negative = inhibition, most hits filed as inhibitors; Atrial natriuretic peptide receptor 1 (Homo sapiens), P16066; hit rate 1.6% among 76,000; calls by dose curve; note: nearly all actives have a fitted effect of over 60% in size
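Compound pre-incubated 30 min at room temperature on GloSensor-loaded HEK293 cells stably carrying hNpr1 and the pGS-40F cGMP biosensor. Stimulation uses hNppA at 0.1 nM final; luminescence is taken at baseline and 20 min post-agonist.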
HEK cytotox – Cytotoxic Profiling in HEK 293 Cell Line of Diverse Libraries Using Quantitative High-Throughput Screening; HEK 293 viability, ATP luminescence (CellTiter-Glo), 48-72 h; Potency, µM (doses to about 115 µM), without a hit: at the highest dose activity change, negative = cytotoxicity, usual class: inhibitors; hit rate 6.6% among 94,000; note: nearly all actives have a fitted effect of over 60% in size
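HEK 293 seeded at 250 cells/well receive compound via pintool. After 48 or 72 hr at 37 degree Celsius, 5% CO2 and 95% humidity, CellTiter-Glo is dispensed and luminescence read following 10 min at room temperature.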
NIH3T3 tox – Cytotoxic Profiling in NIH 3T3 Cell Line of Diverse Libraries Using Quantitative High-Throughput Screening | NIH 3T3 viability, CellTiter-Glo ATP luminescence, 48-72 h | Potency, µM (series often up to 96.7 µM), inactives show top-dose activity change, negative = cytotoxicity, most hits filed as inhibitors | hit rate 4.3% among 94,000 | AID 1345082, 2018; note: nearly all actives have a fitted effect of over 55% in size
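First NIH 3T3 cells are plated at 400 cells/well; next compound is pinned in; then plates incubate 48 or 72 hr at 37 °C; finally CellTiter-Glo is added and luminescence read after 10 min.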
Numbers without * were called inactive; i = inactive; ? = inconclusive; . = no result shown; [ ] = dose if it differs, or a comment. Unless noted, calls come from the whole dose curve; as a rule, active = well fitted curve in the direction sought with a large enough effect; inconclusive = small, poorly fitted or top-dose-only effect, or another doubt; inactive = no such curve, though single readings can be large; an effect the other way counts as inactive or inconclusive. % is set by controls: 0 for no effect and ±100 for the full control effect; potency is the fitted concentration of half-maximal effect.

SMILES	Luciferase inh	hNpr1 antagonist	HEK cytotox	NIH3T3 tox
CCc1nc(N2CCc3ccccc3C2)ncc1C(=O)O	22µM*	-22%	32µM*	25µM*
O=C1NCc2ccccc2CC12CCCN2Cc1cccc(Br)c1 (stereo not drawn)	.	.	-7%	-6%
COC1CCC12CCN(C(=O)c1nccc3ccccc13)CC2 (stereo not drawn)	.	.	-16%	2%
CCOc1ccccc1CN1CCC2(CC1)CC1C(=O)N(CC)C(=O)N1C2 (stereo not drawn)	i	-14%	-11%	-1%
Cc1ccc(NC(=O)c2cc(-c3ccc(Cl)cc3Cl)c3nncn3n2)cc1	.	.	0%	-19%
COc1cccc(N2C(=O)NC(=NC3CCCCC3)C23CCCN(CCC(C)C)C3)c1 (stereo not drawn)	.	.	40µM*	?
Cc1ccc2nc(CO[C@H]3CN(Cc4ccc(Cl)cc4)C[C@H]3F)[nH]c2c1	i	?	89µM*	?
CCCn1nccc1C(=O)N1CCCC(c2[nH]ncc2Cc2ccccc2)C1 (stereo not drawn)	i	-25%	50µM*	?
FC(F)(F)c1cc(Nc2cnc3ccc(N4CCOCC4)nn23)ccc1Cl	i	?	79µM*	?
CC1(C)[C@H](Cc2cc(COc3ccccc3)on2)C[C@@H]1NC(=O)Cc1ccccc1	i	?	56µM*	56µM*
COc1ccccc1C(=O)N1CC(=O)N(CCCc2ccccc2)CC(O)C1 (stereo not drawn)	.	.	?	-19%
COc1cccc(CNC(=O)C2CCCCC(=O)N2Cc2ccccc2)c1 (stereo not drawn)	.	.	-20%	-19%
CCOc1ccccc1C(=O)N1CCC(Oc2nccnc2N(C)C)C1 (stereo not drawn)	32µM*	0%	?	-5%
CCc1cccc2c(C(CC(=O)NCC(C)C)c3cccc([N+](=O)[O-])c3)c[nH]c12 (stereo not drawn)	i	-1%	?	35µM*
O=C(c1ccccc1F)N1CCC2(CC1)CC(c1cccc(C(F)(F)F)c1)=NO2	.	.	40µM*	?
COc1ccccc1C(=O)N1CCC2(CC1)COc1ccccc1[S+](=O)([O-])N2	.	.	0%	-18%
COCCNC(=O)c1ccc(-c2ccc(N3CCCCC3)nc2)cc1	?	-1%	?	-12%
COC(=O)[C@@H]1Cc2c([nH]c3ccccc23)[C@H]2C[C@H](NCCCn3ccnc3)C[C@@H](c3ccccc3F)N21	i	0%	?	5µM*
CCOCCCNC(=O)N1CC(Oc2ccc(-c3nc(-c4ccccc4)no3)cc2)C1	?	0.56µM*	?	-28%
COc1ccccc1C(=O)N1CC(CNC(=O)C2CC2)C2(C1)CN(c1ccccc1)C2 (stereo not drawn)	i	-3%[70.6 µM]	-2%[172 µM]	?
C#CCNC(=O)c1nc2sccn2c1-c1cccnc1	.	.	1%	-4%
Cc1ccc(Cn2cc(-c3ccncc3)cc2C(=O)NCc2ccc(N(C)C)cc2)cc1	i	0%	45µM*	?
CC(C)=CCC1(CO)CCCN(Cc2[nH]c3ccc(F)cc3c2C)C1 (stereo not drawn)	i	-20%	20µM*	22µM*
COc1ccc(Cl)cc1-c1cc2c(cn1)CN(Cc1cccnc1)CCN2	i	-6%[70.6 µM]	?	?
CNC(=O)c1nc2cccnc2n(CCOC)c1=O	.	.	i	-10%[138 µM]
SMILES	Luciferase inh	hNpr1 antagonist	HEK cytotox	NIH3T3 tox
COc1ccccc1C(C)N(C)C(=O)c1csc2nc(-c3ccccc3C)cn12 (stereo not drawn)	?	-9%	35µM*	?
CCN1CCN(C(=O)C2CCc3ncc(-c4ccc(F)cc4)n3C2)CC1 (stereo not drawn)	i	-1%	-17%	-23%
CC(Oc1cccc(Cl)c1)C(=O)N1CCN(c2cc(-c3cccs3)[nH]n2)CC1 (stereo not drawn)	i	?	35µM*	?
Cc1noc(C)c1CN1CCC2(CC1)CC(C(=O)N1CCOCC1)N(C)C2 (stereo not drawn)	.	.	3%	-27%
COc1ccc(-c2ccc(C(=O)N3CCCCC3)cc2)nn1	.	.	?	28µM*
Fc1ccc(-c2ccc3ncc(Nc4ccncc4)n3n2)cc1	i	-2%[70.6 µM]	100µM*	?
Cc1ccc(-c2c(C(=O)NCCc3ccc(Cl)cc3)nc3sccn23)cc1	.	.	35µM*	?
O=C(c1cccc(C(F)(F)F)c1)N1CCN(CCn2nc3n(c2=O)CCCC3)CC1	.	.	-14%	-20%
O=C(COc1ccccc1)N[C@H]1CO[C@H]2[C@@H]1OC[C@@H]2Nc1nccc(-c2ccco2)n1	i	-1%[70.6 µM]	?	89µM*
CC(C)NC(=O)NC[C@H]1O[C@H](Cc2cc(-c3ccc(F)cc3)on2)CC[C@@H]1O	i	-20%[70.6 µM]	?	-15%[174 µM]
Cc1cn2nnc(C(=O)NC3CCCCCCC3)c2c(=O)[nH]1	?	7%	-29%	-5%
CN(Cc1cccc(-n2cccn2)c1)Cc1nc(-c2cccs2)no1	i	-8%	79µM*	-24%
CNC(=O)c1cc(-c2cnc(OC)nc2)cc2c1OCCN2Cc1cccnc1	i	-1%[70.6 µM]	2%[172 µM]	?
C=CCc1ccccc1OCCN(C)Cc1ccc(S(C)(=O)=O)cc1	i	-13%	40µM*	?
CC(=O)NCCC1CCCCN1Cc1nc(C2(c3ccc(C)cc3)CCCC2)no1 (stereo not drawn)	i	-11%	?	-25%
CC(C)c1ccc(CC(=O)N2CCCc3ncc(C(=O)N4CCCC[C@@H]4Cc4ccccc4)cc32)cc1	i	-7%	45µM*	35µM*
COC(=O)[C@@H]1Cc2c([nH]c3ccccc23)[C@H]2C[C@H](NCCc3cnc[nH]3)C[C@@H](c3ccccc3F)N21	i	-21%	22µM*	?
Cc1ccccc1C(=O)N1CCC(N2C(=O)c3c(c(C)nn3-c3ccccc3)C2C)CC1 (stereo not drawn)	.	.	45µM*	?
CC1=C[C@@H](CNC(=O)c2ccccc2)[C@H](C(C)C)C[C@H]1Cc1nc2ccccc2n1C	i	?	25µM*	32µM*
CN(Cc1ccccc1)C(=O)C1CCCN(Cc2cccc(-c3ccsc3)c2)C1 (stereo not drawn)	.	.	40µM*	?
Cc1nn(-c2ccccc2)c2c1C(C(C)C)N(C1CCCN(C(=O)Cc3ccccn3)C1)C2=O (stereo not drawn)	.	.	?	-30%
CNC(=O)c1cccc(-c2cnc(Nc3ccc(N4CCOCC4)cc3)c3c2CCO3)c1	0.63µM*	-7%[70.6 µM]	79µM*	?

High-throughput results as filed in PubChem BioAssay.
